Test results from PubChem BioAssay (NCI).
This is part of a sample that, as a whole, favours compounds with a hit. Of some 83,000 tested, about 20% had one in any assay.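 Assay: single dose, 48 h. Readout: percent growth (0 = no net growth; negative = cell death). Active: <10.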 A number with no mark means an inactive call. Active and inactive are the calls of the source.

Key:
Test in all cases: NCI-60 one-dose screen, 48 h (100 = growth as untreated, 0 = no growth, -100 = all killed)
Conditions in all cases: 10 µM unless noted
NCI-H23 lung = system: NCI-H23 lung
NCI-H226 lung = system: NCI-H226 lung
NCI-H322M lung = system: NCI-H322M lung
HOP-62 NSCLC = system: HOP-62 NSCLC
NCI-H460 lung = system: NCI-H460 lung
HOP-92 NSCLC = system: HOP-92 NSCLC
NCI-H522 lung = system: NCI-H522 lung
A549/ATCC NSCLC = system: A549/ATCC NSCLC
786-0 renal = system: 786-0 renal
COLO 205 colon = system: COLO 205 colon

| SMILES | growth (NCI-H23 lung) | growth (NCI-H226 lung) | growth (NCI-H322M lung) | growth (HOP-62 NSCLC) | growth (NCI-H460 lung) | growth (HOP-92 NSCLC) | growth (NCI-H522 lung) | growth (A549/ATCC NSCLC) | growth (786-0 renal) | growth (COLO 205 colon) |
| --- | --- | --- | --- | --- | --- | --- | --- | --- | --- | --- |
| CS(CCCCN=C=S)=NC(=O)c1c(F)c(F)c(F)c(F)c1F (stereo not given) | 80.6% | 99.6% | 85.6% | 109% | 65.5% | 80.8% | 20.6% | 79.6% | 94.3% | 61.4% |
| C=C1CCC2C3(C)COC(c4cccc(Cl)c4)OC3CCC2(C)C1/C=C/C1=CCOC1=O (stereo not given) | 38.2% | 61% | 90.2% | 76.7% | 36.2% | 98.2% | 57.8% | 58.4% | 65.9% | 106% |
| COC1/C=C\OC2(C)Oc3c(C)c(O)c4c(O)c(c(CN(C)CCO)c(O)c4c3C2=O)NC(=O)/C(C)=C\C=C/C(C)C(O)C(C)C(O)C(C)C(OC(C)=O)C1C (stereo not given) | 91.9% | 104% | 97.8% | 89.7% | 103% | 115% | 87.8% | 116% | 95.9% | 108% |
| COc1ccc(-c2c(C)noc2-c2ccc(O)cc2O)cc1 | 81.4% | 101% | 94% | 118% | 54.3% | 104% | 69.5% | 75.3% | 97.9% | 121% |
| CCCCCCCCCCCCNC(=O)[C@H]1CSC(c2ccc(OC)c(F)c2)N1 (stereo not given in full) | -78.2% (active) | -71.4% (active) | -98.4% (active) | -81.8% (active) | -71.8% (active) | -93.8% (active) | -73.5% (active) | -88.5% (active) | -96.6% (active) | -81.5% (active) |
| CCC(=O)Oc1ccc(/C(=C(\C)c2ccccc2)c2ccc(OCCN(CC)CC)cc2)cc1 | 89.1% | 95.8% | 96.2% | 95.3% | 80.9% | 61% | 73.5% | 84.9% | 70.1% | 74.6% |
| O=C(O)c1cn(C2CC2)c2cc(N3CCN(Cc4nc5c(cnn5-c5ccc([N+](=O)[O-])cc5)c(=O)[nH]4)CC3)c(F)cc2c1=O | 101% | 94.8% | 99.1% | 103% | 105% | 112% | 95% | 102% | 98.9% | 112% |
| O=C(COCc1c(-c2ccccc2)no[n+]1[O-])Nc1ccc(C(=O)/C=C/c2ccc3c(c2)OCO3)cc1 | 101% | 96.6% | 113% | 108% | 112% | 73.2% | 140% | 85.4% | 113% | 120% |
| COc1ccc(CNc2nccnn2)cc1 | 94.6% | 92% | 103% | 98.6% | 106% | 108% | 85.4% | 96.9% | 107% | 95% |
| CCN(CC)CCC(=O)Nc1ccc(Cn2nnc3c2C(=O)c2nnn(Cc4ccc(NC(=O)CCN(CC)CC)cc4)c2C3=O)cc1 | -24.6% (active) | -49.5% (active) | -75.3% (active) | -34.5% (active) | -29.7% (active) | -44.3% (active) | -73.5% (active) | -58.1% (active) | 88.7% | -86.7% (active) |
| O=C(Nc1ccc(Nc2cc(Nc3ccccc3)ncn2)cc1)Nc1cc(C(F)(F)F)ccc1F | 77.5% | 94.7% | 61.9% | 68.6% | 69.8% | 49.3% | 24.5% | 48.1% | 84.4% | 64.4% |
| CCCCCCCCSC1=CC(=O)C(OC)=C(OC)C1=O | 26.6% | 80.9% | 89.4% | 91.3% | 45.9% | -31.3% (active) | -97.8% (active) | 57.2% | 61.9% | 37.1% |
| O=C(O)c1ccc2c(c1Sc1ccccc1)C(=O)c1ccccc1C2=O | 91.1% | 92.6% | 82.2% | 91.8% | 100% | 76.7% | 120% | 96.8% | 106% | 112% |
| C=C1CCC2C3(C)COC(c4ccc(SC)cc4)OC3CCC2(C)C1C/C=C1/C(=O)OCC1O (stereo not given) | 44.9% | 48.7% | 102% | 107% | 81.8% | 81.7% | 73.3% | 83.6% | 78.4% | 72.3% |
| CC#Cc1nc2ccccc2c(=O)[nH]1 | 80.6% | 64.5% | 104% | 58.3% | 73% | 92.7% | 52.6% | 72.2% | 42% | 78.7% |
| CSc1nc(NCCO)c(C#N)c(-c2cccc(N)c2)n1 | 90.5% | 92.8% | 97.6% | 83.7% | 99.6% | 95.7% | 87.4% | 100% | 103% | 108% |
| CC/C=C\C[C@H](O)C/C=C1/C(=O)C=C[C@@H]1C/C=C\CCCC(=O)NC(C)C | 13.4% | -33.5% (active) | 39.9% | -16.8% (active) | -4.43% (active) | 65.3% | -35.5% (active) | 2.59% (active) | 0.451% (active) | -41.3% (active) |
| Cc1nc2sc(C(=O)Nc3cccc4c3OCCO4)c(N)c2cc1C(C)O (stereo not given) | 57.6% | 50.2% | 62.8% | -3.21% (active) | 15.8% | 49.6% | -29.3% (active) | 49.9% | 43.2% | 5.86% (active) |
| C=C1C(=O)O[C@H]2[C@H]1CC/C(Cn1cc(Cn3ccc4ccccc43)nn1)=C\CC[C@@]1(C)O[C@@H]21 | 45.6% | 76.8% | 79.7% | 77.5% | 86.5% | -36.3% (active) | -60.6% (active) | 62% | -19.5% (active) | -71.4% (active) |
| N#Cc1ccc(NC(=O)Nc2ccc(Cc3ccc(NC(=O)Nc4ccc(C#N)cc4)cc3)cc2)cc1 | -4.62% (active) | 37.7% | 63.3% | 50.2% | 17.2% | 46.8% | 28.2% | 41.3% | 49.3% | 29.5% |
